Compounds without any hit were thinned out: in the full panel of roughly 83,000, 20% have a hit.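 Negative percent growth values reflect cell death: -40 means 40% of the cells present at the start died, and -100 means all died.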 The source made the active and inactive calls. Rule for the calls: active = growth percent below 10; inactive = the rest.
Each molecule was assayed on COLO 205 colon (assay: NCI-60 one-dose screen, 48 h (100 = growth as untreated, 0 = no growth, -100 = all killed)). Details: 10 µM unless noted.

SMILES | growth
COc1ccc(S(=O)(=O)N(C)c2oc(-c3ccc(Cl)cc3)nc2C#N)cc1 | 97.9% (inactive)
O=C(CSc1nnc(-c2ccc(Cl)c(Cl)c2)n1-c1ccccc1)Nc1ccc(C(=O)/C=C/c2ccc(Cl)cc2)cc1 | 93.3% (inactive)
Cc1ccc(C(F)(F)F)cc1N1CCN(C(=O)[C@H]2C[C@H]2c2ccc(C(F)(F)F)nc2)CC1 | 91.6% (inactive)
COc1ccc(S(=O)(=O)NC2c3ccccc3CC2O)cc1OC (stereo not given) | 119% (inactive)
CN1CCN(Cc2ccc(NC(=O)c3cncc(C#Cc4c(N)ncc5cc(F)ccc45)c3)cc2C(F)(F)F)CC1 | -20.5% (active)
COc1ccccc1NC(=O)n1c(=O)cc(C)c2ccc(O)cc21 | 110% (inactive)
CCCCCC(C)(O)C(C(=O)O)c1ccccc1 (stereo not given) | 118% (inactive)
C=C(C)[C@@H]1CC[C@]2(C(=O)NC(C)=O)CC[C@]3(C)[C@H](CC[C@@H]4[C@@]5(C)CCCNC(C)(C)[C@@H]5CC[C@]43C)[C@@H]12 | -59% (active)
Nc1nc(N)c2c(n1)NC(c1cccc(Nc3ccnc4cc(C(F)(F)F)ccc34)c1)CC(c1ccc(Cl)cc1)=N2 (stereo not given) | 29.5% (inactive)
COc1cccc(-c2cc(-c3ccc(Nc4nc(Nc5ccc(Cl)cc5)nc(Nc5ccc(Cl)cc5)n4)cc3)nc(N)c2C#N)c1 | -30.4% (active)
Cc1cc(=O)oc2cc(Oc3nc(-c4ccccc4)cn4c(-c5ccccc5)cnc34)ccc12 | 70.5% (inactive)
COc1cc(OC)cc(C(=O)Nc2cnc(Nc3ccc(N4CCOCC4)nc3)nc2Oc2ccc(C(F)(F)F)cc2)c1 | 83% (inactive)
COc1ccc(Cn2cc3c(c2)-c2oncc2CC3)cc1 | 68.4% (inactive)
CN1CCN(Cn2nc(-c3cc(Cl)cc(Cl)c3Cl)oc2=S)CC1 | 110% (inactive)
CC(C)(C)CC(C)(C)Nc1c(-c2c(O)c3ccccc3oc2=O)nc2sccn12 | 102% (inactive)
O=C(O)CCCN1C(=O)CSC1=S | 120% (inactive)
CC1(C)CC(=O)C2=C(C1)OC(C(=O)c1ccccc1)C2c1cccc(Oc2ccccc2)c1 (stereo not given) | 38.3% (inactive)
O=C(OCc1ccc2c(Br)cc(Br)c(O)c2n1)N1CCN(C(=O)c2cc3ccccc3[nH]2)CC1 | 50.6% (inactive)
COc1cc(-c2ccc(-c3ccc(C(=N)N)s3)s2)cc(OC)c1OC | -61.8% (active)
C(CCCSC1=NCCN1)CCSC1=NCCN1 | 121% (inactive)
COc1ccc(NC(=O)c2sc3nc(C)c(C(=O)c4ccccc4)cc3c2N)cc1 | 108% (inactive)
CNc1nc2ncc(-c3c(C)noc3C)cc2n1Cc1ccccc1 | 29.8% (inactive)
COC(=O)[C@H](C)NC(=O)c1ccc(NC(=O)c2[nH]c(C)c(Cl)c2Cl)c(OCCN)c1 | 104% (inactive)
Cc1[nH]c(C(=O)Nc2ccc(C(N)=O)cc2OC(C)C)c(Cl)c1Cl | 115% (inactive)
COc1cc(/C=N/NC(=O)c2ccc3nc(-c4ccc(Cl)cc4)[nH]c3c2)cc(OC)c1OC | 45.7% (inactive)

From PubChem BioAssay (NCI)
